# High-throughput results (PubChem BioAssay)
# In the library only some 7.3% were active in any assay of this set; here they are far more common.
# FLuc modulator: inhibits or activates purified firefly luciferase, miR-21 counter-screen; P08659; purified FLuc, Km substrates, luminescence inhibition; Potency, µM (top dose mostly 57.5 µM), actives largely listed as inhibitors; 360,000 compounds, 6.9% hits; AID 588342; also: nearly all actives have a fitted effect of over 55% in size
# Target sequence (P08659 whole entry, looked up): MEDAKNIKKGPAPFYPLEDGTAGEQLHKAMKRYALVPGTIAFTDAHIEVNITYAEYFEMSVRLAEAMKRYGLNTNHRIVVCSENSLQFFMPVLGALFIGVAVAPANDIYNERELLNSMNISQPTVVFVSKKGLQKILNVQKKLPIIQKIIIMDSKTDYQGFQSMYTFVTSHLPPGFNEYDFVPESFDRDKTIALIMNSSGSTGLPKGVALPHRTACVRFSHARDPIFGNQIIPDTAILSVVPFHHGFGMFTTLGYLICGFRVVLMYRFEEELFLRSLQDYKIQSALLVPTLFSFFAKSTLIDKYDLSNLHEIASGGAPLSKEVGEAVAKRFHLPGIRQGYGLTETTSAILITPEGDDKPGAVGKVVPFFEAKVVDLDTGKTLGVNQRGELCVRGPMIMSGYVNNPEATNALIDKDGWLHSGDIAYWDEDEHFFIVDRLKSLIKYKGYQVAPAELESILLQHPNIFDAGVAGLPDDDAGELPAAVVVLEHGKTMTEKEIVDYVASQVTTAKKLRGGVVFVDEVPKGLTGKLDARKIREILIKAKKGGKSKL
#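 Biochemical qHTS of compounds, final roughly 60 µM downward over six points, against 10 nM purified firefly luciferase using Km concentrations of substrates (10 uM D-luciferin, 10 uM ATP) in Tris acetate pH 7.5 buffer; luminescence output.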
# ELG1 genotoxic: genotoxicity induction in ELG1-luciferase HEK293T cells; AID 504466; Potency, µM (top dose mostly 46 µM), actives largely listed as activators; HEK293T ELG1-luciferase reporter, luminescence, 16 h; 330,000 compounds, 1.3% hits; also: nearly all actives have a fitted effect of over 60% in size
#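 Quantitative HTS format in 1536-well plates. HEK293T ELG1-luciferase reporter cells receive test compound and are incubated 16 hr at 37 °C, 5% CO2; ONE-Glo added, 30 min room temperature, then luminescence read.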
# NPC1 prom act: NPC1 promoter activation; Huh7 NPC1 promoter luciferase reporter, 24 h; Potency, µM (series often up to 9.22 µM), most hits filed as activators; 320,000 compounds, 2.4% hits; AID 485313; also: nearly all actives have a fitted effect of over 60% in size
#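 In 1536-well qHTS, Huh7 cells harboring an NPC1 promoter–luciferase construct received compound for 24 h; activation was quantified by luminescence following luciferase reagent addition.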
# SMN2 splice up: increases expression of the SMN2 splice variant; HEK293 SMN2-luciferase splicing reporter, luminescence, 30-36 h; Potency, µM (series often up to 46.1 µM), hits mostly activators; 210,000 compounds, 2.8% hits; AID 1458; also: nearly all actives have a fitted effect of over 55% in size
#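 HEK293 cells carry an SMN2 […]–luciferase reporter in which exon 7 inclusion puts luciferase in frame. Cells were plated 10-12 h before compound addition, then incubated 30-36 h at 37C. ONE-Glo luminescence was read; sodium butyrate at 4.5 mM final served as control.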
# Rab9 promoter act: activates the Rab9 promoter; 320,000 compounds, 2.8% hits; Potency, µM (titrated, usually from 9.22 µM), actives largely listed as activators; Huh7 Rab9 promoter-luciferase reporter, luminescence, 24 h; also: nearly all actives have a fitted effect of over 60% in size
#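 Quantitative HTS format; Huh7 Rab9-luciferase reporter cells (1500/well) receive compound 2 h post-plating, incubate 24 h at 37 °C, then get luciferase reagent for 10 min before luminescence reading.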
# Luc counter: counter-screen: inhibitors of Kinase-Glo firefly luciferase; Q27757; Kinase-Glo luciferase, ATP luminescence, 8 min; Potency, µM (series often up to 38.3 µM), actives largely listed as inhibitors; 200,000 compounds, 0.28% hits; also: nearly all actives have a fitted effect of over 60% in size
#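 Light output from Kinase-Glo luciferase with luciferin and 10 uM ATP in 50 mM imidazole pH 7.2, KCl, MgCl2, Tween 20, BSA; compound pin-delivered, 8-min ambient incubation, then luminescence read.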
# A number is an active result; i = inactive; ? = inconclusive; nt = no result shown; [ ] = remark or other dose. Calls follow the shape of the dose curve; as a rule, active = well fitted curve in the direction sought with a large enough effect; inconclusive = small, poorly fitted or top-dose-only effect, or another doubt; inactive = no such curve, though single readings can be large; an effect the other way counts as inactive or inconclusive.
SMILES,FLuc modulator,ELG1 genotoxic,NPC1 prom act,SMN2 splice up,Rab9 promoter act,Luc counter
COc1ccc(C(=O)Nc2ccc(N3CCN(c4ccc(OC)cc4)CC3)c(C#N)c2)cc1,i,i,i,10µM,i,i
Nc1c(-c2ccccc2)cnc2c(-c3ccccc3)cnn12,0.24µM,0.73µM,0.32µM,nt,0.11µM,nt
CC(=O)Nc1ccc(N=Nc2ccccc2)cc1,6µM,10µM,2.8µM,10µM,2.8µM,i
CCCC(=O)c1ccc(N2CCN(S(=O)(=O)c3ccccc3)CC2)c(F)c1,i,i,i,i,i,i
CC(C)c1ccc(NC(=O)Cc2ccc(NC3=NC4CS(=O)(=O)CC4S3)cc2)cc1 (stereo not given),21µM,i,i,nt,i,nt
COc1cccc(C(=O)Nc2ccc3nc4n(c(=O)c3c2)CCCC4)c1,17µM,i,i,nt,?,nt
COc1ccc(CN2C(=O)CN=C2Nc2cc(C)ccc2C)cc1,i,18µM,i,i,i,i
Cc1nc(N)sc1-c1csc(Nc2cccc(O)c2)n1,11µM,?,3.5µM,nt,i,nt
COc1ccc2nc3ccccc3nc2c1,16.9µM,i,3.98µM,11.2µM,2.82µM,i
O=S(=O)(c1ccc(Cl)cc1)N1CCN(c2ccc(N3CCOCC3)nn2)CC1,i,i,i,i,i,i
O=C(Nc1ccccn1)c1cc2ccccc2cc1O,2.4µM,2.3µM,3.5µM,nt,4µM,nt
O=C(NCCc1ccccc1)c1cc(-c2ccco2)on1,6.01µM,?,2.51µM,10µM,2.82µM,i
Cc1ccc(N2CCN(/N=C/C=C/c3ccccc3)CC2)cc1,i,i,i,i,i,i
COC(=O)C1CCN(C(=O)/C=C/c2ccc3c(c2)OCO3)CC1,?,?,0.794µM,nt,1.26µM,nt
CC(Oc1ccc(Cl)cc1Cl)C(=O)Nc1ccc2oc(-c3ccncc3)nc2c1 (stereo not given),i,i,i,nt,i,i
Cc1cc(NCc2ccccc2Cl)n2cnnc2n1,i,nt,nt,i,nt,nt
Cc1ccc(-c2nc3ccccc3nc2Cl)cc1,?,i,i,i,i,i
COc1ccc(NC(=S)N(CCN2CCOCC2)C2CCN(C(C)=O)CC2)cc1Cl,i,i,i,i,i,i
CCOC(=O)CSc1nnc(-c2c[nH]c3ccccc23)o1,19µM,i,i,nt,i,nt
O=C(c1cnsn1)N1CCC(CO)(Cc2cccc(F)c2)CC1,13µM,?,?,nt,3.2µM,i
Cc1ccc2c(c1C)NC(=O)C21N2CCCC2C(C(=O)c2ccc3ccccc3c2)C12C(=O)Nc1ccccc12 (stereo not given),9.5µM,i,i,nt,i,nt
CC(C)Oc1ccc(C(=O)NC2CCCCC2)cc1,11µM,18µM,2.8µM,?,4µM,i
Cc1ccc(C(=O)O/N=C(\N)Cc2ccc([N+](=O)[O-])cc2)c(Cl)c1,21µM,i,i,nt,i,nt
Cc1ccc2c(CC(=O)N3CCc4ccccc43)coc2c1,4.3µM,?,3.5µM,14µM,4µM,i
Cc1nn(C)c(C(=O)NNC(=S)Nc2ccc(F)cc2)c1[N+](=O)[O-],i,i,i,i,i,i
SMILES,FLuc modulator,ELG1 genotoxic,NPC1 prom act,SMN2 splice up,Rab9 promoter act,Luc counter
O=C(Nc1ccc(Nc2ccccc2)cc1)c1ccc(Br)o1,19µM,i,i,i,?,i
Fc1ccc(Nc2nc(-c3cccnc3)nc3ccccc23)cc1,nt,nt,nt,i,nt,i
Cc1ccccc1Nc1nc(N)nc(COC(=O)CCNS(=O)(=O)c2ccccc2)n1,i,i,i,nt,i,nt
O=S(=O)(CCc1nc2ccccc2[nH]1)c1ccc(Cl)cc1,i,i,i,i,i,i
Cc1ccc(S(=O)(=O)N(CCC(=O)Nc2ccc(OC(F)(F)F)cc2)c2ccccc2)cc1,i,i,i,i,i,i
COc1cc(/C=C(\C#N)c2nnc(N3CCOCC3)n2-c2ccccc2)ccc1O,i,?,i,nt,i,nt
S=C(NCCc1ccncc1)Nc1cccc2ccccc12,i,i,i,nt,i,i
Cc1c(C)c2ccc(OCc3ccc(C(=O)O)o3)c(C)c2oc1=O,11µM,?,i,i,i,i
COc1ccc(CCNC(=O)CN2C(=O)NC(C)(c3ccc([N+](=O)[O-])cc3)C2=O)cc1 (stereo not given),i,i,i,i,i,i
COc1ccc(C)cc1C(=O)CCC(=O)NC1CCCCC1,i,i,i,i,i,i
Cc1cccc(/C=C2/C(=O)/C(=C/c3ccccc3C)C3CCC2N3C)c1 (stereo not given),i,i,i,i,i,i
COc1ccc(-c2nn(-c3ccccc3)cc2/C=N/O)cc1OC,?,i,i,nt,i,nt
CCCc1nnc(NC(=O)CCC(=O)NCc2ccc(Cl)cc2Cl)s1,i,i,i,nt,i,nt
COc1ccc(NC(=O)c2cc(C(C)C)on2)c(OC)c1,?,15µM,?,16µM,3.5µM,i
O=C(O)c1cccc(NC(=S)N/N=C/c2cccnc2)c1,11µM,?,?,i,?,i
Cc1cccc(C(=O)NCC(=O)N2CCOCC2)c1,i,i,i,nt,i,nt
CN1CCCN(C(=O)c2cc(-c3cccc4ccccc34)nc3ccccc23)CC1,i,i,i,nt,i,nt
c1ccc2sc(-c3ccncc3)nc2c1,15.1µM,?,3.16µM,nt,2.82µM,nt
CCc1c(C)nc2c(-c3ccccc3)c(-c3ccccc3)[nH]n2c1=O,i,i,i,nt,i,nt
Cc1ccc(OCc2cc(C(=O)NCc3ccc(OC(F)(F)F)cc3)no2)cn1,i,i,i,nt,i,nt
O=C(O)c1ccc(N2C(=O)CC(SC(=NCc3ccc4c(c3)OCO4)Nc3ccccc3)C2=O)cc1 (stereo not given),i,i,i,nt,i,nt
Cc1c(C(=O)OC(C)C)sc(N)c1C(=O)OC(C)C,21.3µM,i,i,i,i,i
Cc1ccc(C(=O)ONc2ccc(N=NC(=O)c3ccccc3O)cc2)cc1,12µM,?,i,i,?,i
O=C(c1ccc(CSc2ccc(Cl)cc2)cc1)N1CCCC1,19µM,i,i,i,?,i
Cc1ccc(/C=C/C(=O)Nc2ccc([N+](=O)[O-])cc2)o1,i,i,i,nt,?,nt
SMILES,FLuc modulator,ELG1 genotoxic,NPC1 prom act,SMN2 splice up,Rab9 promoter act,Luc counter
Cc1ccc(NC(=S)c2ccncc2)cc1,?,i[9.26 µM],i,nt,i,nt
CC(=O)N1N=C(c2ccccc2)CC1c1cn(Cc2ccccc2)c2ccccc12 (stereo not given),i,i,i,i,i,i
COc1ccc(/C=C/C(=O)c2cc(Cl)cc(Cl)c2O)c(OC)c1,?,i,i,nt,i,nt
Cn1nnnc1SCC(=O)Nc1ccc(Br)cc1Br,nt,i,nt,nt,nt,nt
O=C(Cn1c(=O)oc2cc(S(=O)(=O)N3CCCC3)ccc21)NC1CCCc2ccccc21 (stereo not given),i,i,i,i,i,i
COc1ccc(C(=O)/C=C/c2cccs2)c(OC(=O)c2cccc([N+](=O)[O-])c2)c1,4.8µM,i,i,?,?,i
Cc1ccc(SCC(=O)Nc2ccc(C(=O)Nc3ccc(O)cc3)cc2)cc1,?,?,i,i,i,i
CC(C)c1ccc(C2NC(=O)c3n[nH]c(-c4cccs4)c32)cc1 (stereo not given),i,nt,nt,i,nt,nt
O=C(Nc1cccc([N+](=O)[O-])c1)c1ccccc1,?,i,i,nt,i,nt
Cn1c(CCc2ccc(N)cc2)nc2ccccc21,12µM,?,3.2µM,11µM,1.6µM,i
O=C(NCc1ccccc1F)C1CCN(S(=O)(=O)c2ccccc2)CC1,i,i,i,nt,i,nt
